Experimental data reported in PubChem BioAssay AID1159580 (chemical genetic matrix, 2015).
About 2,000 (36%) of roughly 5,500 compounds were called active. Not shown: some 18% with an inconclusive outcome. This is one part of the list. A number with no mark means an inactive call. Cut-off read from the data, not from the text of the source: active = normalized growth mostly below about 0.91 (no sharp cut-off); inconclusive = no clear call, values can overlap the other calls; inactive = mostly above about 0.92.

Test: chemical genetic growth profiling, strain panel (AID 1159580);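 note: tested at 20 µM; growth read once vehicle control cultures reached saturation at 30 °C; 1 = growth at the plate median or of vehicle wells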
Details: S. cerevisiae deletion strains, growth OD
[1] = locus YAL013W, strain DEP1, stronger effect = lower value
[2] = locus YAL040C, strain CLN3, stronger effect = lower value
[3] = locus YCL061C, strain MRC1 (second series), stronger effect = lower value
[4] = locus YDR363W, strain ESC2, stronger effect = lower value
[5] = locus YER002W, strain NOP16, stronger effect = lower value
[6] = locus YNL175C, strain NOP13, stronger effect = lower value
[7] = locus YNL197C, strain WHI3, stronger effect = lower value
[8] = locus YNL224C, strain SQS1, stronger effect = lower value
[9] = locus YOR083W, strain WHI5 (second series), stronger effect = lower value

For NC(Cc1ccc(O)c(O)c1)C(=O)O (stereo not given), which normalized growth [1] is on record?
Its normalized growth is 0.997.

And the normalized growth [2]?
The normalized growth was 1.02.

What about the normalized growth [3] of the same compound?
Its normalized growth is 0.977.

What about the normalized growth (locus YDR150W, strain NUM1, stronger effect = lower value) of the same compound?
The normalized growth was 0.955.

What about the normalized growth [4] of the same compound?
Its normalized growth is 1.02.

And the normalized growth [5]?
Its normalized growth is 1.01.

What about the normalized growth (locus YMR263W, strain SAP30, stronger effect = lower value) of the same compound?
Its normalized growth is 1.01.

What about the normalized growth [6] of the same compound?
The normalized growth was 1.01.

What about the normalized growth [7] of the same compound?
Its normalized growth is 1.03.

And the normalized growth [8]?
Its normalized growth is 1.01.

And the normalized growth [9]?
The normalized growth was 0.97.

What does the source list for C[C@H](Cc1ccc(O)c(O)c1)[C@@H](C)Cc1ccc(O)c(O)c1?
normalized growth [1]: 0.783 (active); normalized growth [2]: 1.07; normalized growth [3]: 0.811 (active); normalized growth [4]: 0.745 (active); normalized growth [5]: 0.979; normalized growth (locus YGR078C, strain PAC10, stronger effect = lower value): 0.986; normalized growth (locus YNL153C, strain GIM3, stronger effect = lower value): 0.863; normalized growth [6]: 0.946; normalized growth [7]: 0.969; normalized growth [8]: 0.966; normalized growth (locus YNL322C, strain KRE1, stronger effect = lower value): 0.478 (active); normalized growth [9]: 0.925; normalized growth (locus YPL055C, strain LGE1, stronger effect = lower value): 0.77 (active); normalized growth (locus YPL241C, strain CIN2, stronger effect = lower value): 0.578 (active)
